{"source": "PubChem BioAssay AID778", "about": "(Sanford-Burnham Center for Chemical Genomics, 2007)", "note": "The campaign covered roughly 96,000 compounds. About 20,000 (21%) were called active. These entries were drawn from the full list. A number with no mark means an inactive call.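 How the source made its calls: active means CYP2C19 inhibition above a set limit at 5 µM in the primary screen (cut at about 50% in these data); inactive means the rest.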"}
{"molecular_target": "Cytochrome P450 2C19 (Homo sapiens) (UniProt P33261)", "sequence (P33261 whole entry, looked up)": "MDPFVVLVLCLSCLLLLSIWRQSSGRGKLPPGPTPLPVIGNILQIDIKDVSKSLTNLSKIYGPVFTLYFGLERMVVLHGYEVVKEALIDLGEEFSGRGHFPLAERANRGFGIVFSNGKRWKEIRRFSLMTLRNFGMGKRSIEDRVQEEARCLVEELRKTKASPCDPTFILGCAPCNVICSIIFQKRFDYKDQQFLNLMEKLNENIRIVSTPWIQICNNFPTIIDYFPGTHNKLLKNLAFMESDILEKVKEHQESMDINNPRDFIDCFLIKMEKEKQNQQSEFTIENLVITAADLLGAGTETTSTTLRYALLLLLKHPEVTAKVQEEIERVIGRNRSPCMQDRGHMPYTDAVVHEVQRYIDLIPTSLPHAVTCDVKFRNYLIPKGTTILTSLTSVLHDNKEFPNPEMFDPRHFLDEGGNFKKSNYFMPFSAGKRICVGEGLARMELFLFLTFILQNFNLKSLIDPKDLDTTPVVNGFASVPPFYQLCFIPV", "assay": "blockers of cytochrome P450 2C19 activity – biochemical, luminescence, ADME assay, primary screen (AID 778);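 further: plate controls were negative control wells for no effect and 2.5 mM tranylcypromine positive control for full effect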", "details": "CYP2C19 Supersomes, luciferin-H EGE luminescence, 30 min; at 5 µM; stronger effect = higher value"}
{"smiles": "CCn1nc(NC(=O)c2ccco2)c2cc3ccc(C)cc3nc21", "inhibition": "7.9%"}
{"smiles": "c1ccc2c(C[n+]3csc4ccccc43)cccc2c1", "inhibition": "60.7% (active)"}
{"smiles": "CCCCc1cc(=O)oc2cc(C)cc(OCc3nn[nH]n3)c12", "inhibition": "11.2%"}
{"smiles": "Cc1cc(C)c(C#N)c(SCc2[nH]nc3c2C(c2ccccc2)C(C#N)=C(N)O3)n1", "note": "(configuration not stated)", "inhibition": "-13.6%"}
{"smiles": "CCOc1ccc(N(CC(=O)OC)S(=O)(=O)c2c(C)noc2C)cc1", "inhibition": "50.6% (active)"}
{"smiles": "O=C(Cc1nn[nH]n1)NCCC1=CCCCC1", "inhibition": "-1.9%"}
{"smiles": "CCOc1ccc(NC(=O)N2CCN(CC)CC2)cc1", "inhibition": "-6.1%"}
{"smiles": "CC(=O)c1c(C)n(-c2ccc(N(C)C)cc2)c2ccc(OCC(N)=O)cc12", "inhibition": "18.6%"}
{"smiles": "O=C(NNC(=O)c1cccnc1)Nc1ccccc1", "inhibition": "-10.3%"}
{"smiles": "CC(C)C(C(=O)NC1CCCCC1)N(CC1CCCO1)C(=O)CNS(=O)(=O)c1ccc(F)cc1", "note": "(configuration not stated)", "inhibition": "-10.8%"}
{"smiles": "Cc1ccc(NC(=O)COc2ccc(-n3ccnc3)cc2)cc1Cl", "inhibition": "99.2% (active)"}
{"smiles": "CNC(=O)/C(=C\\C=C\\c1ccccc1)NC(=O)c1ccc([N+](=O)[O-])cc1", "inhibition": "23.9%"}
{"smiles": "C/C(N)=C(\\C#N)C(=O)NCCc1ccccn1", "inhibition": "-6.3%"}
{"smiles": "CCOC(=O)n1c(SCC(=O)N(CC)CC)nc2ccccc21", "inhibition": "2.8%"}
{"smiles": "CCCC(=O)Nc1ccccc1N1CCN(C(=O)c2ccccc2)CC1", "inhibition": "33%"}
{"smiles": "CCOC(=O)Nc1ccc2c(c1)N(C(=O)CCN1CCN(CCO)CC1)c1ccccc1CC2", "inhibition": "-24.8%"}
{"smiles": "COC(=O)c1cc(C(=O)CSc2nc(C)cc(C)n2)ccc1O", "inhibition": "23.3%"}
{"smiles": "Cc1ccc(S(=O)(=O)n2nc(OC(=O)C(C)(C)C)cc2N)cc1", "inhibition": "21.6%"}
{"smiles": "Cc1ccccc1CSc1nnc(-c2cccnc2)n1N", "inhibition": "28.5%"}
{"smiles": "COc1cccc2cc(C(C)N(CCCN3CCOCC3)C(=O)Nc3ccc(Cl)cc3)oc12", "note": "(configuration not stated)", "inhibition": "48.4%"}
{"smiles": "O=C1CC(NNc2ccccc2)C(=O)N1c1cccc(Cl)c1", "note": "(configuration not stated)", "inhibition": "18.7%"}
{"smiles": "CCc1ccc2oc(=O)cc(CN3CCCCC3C)c2c1", "note": "(configuration not stated)", "inhibition": "92.7% (active)"}
{"smiles": "Cc1ccc(Cc2nc(-c3cccc(C)c3)no2)cc1", "inhibition": "2.2%"}
{"smiles": "Cc1c(Br)c([N+](=O)[O-])nn1C(C)C(=O)Nc1nccs1", "note": "(configuration not stated)", "inhibition": "37.1%"}
{"smiles": "COc1ccc(OCCCC(=O)Nc2nnc(C3CCCO3)s2)cc1", "note": "(configuration not stated)", "inhibition": "34.1%"}
{"smiles": "CCOC(=O)N1CCN(C(=O)CSc2ccc(Cl)cc2)CC1", "inhibition": "71.6% (active)"}
{"smiles": "CCN(CC)CCNC(=O)C1c2ccccc2C(=O)N(C)C1c1cn(C)c2ccccc12", "note": "(configuration not stated)", "inhibition": "-5.9%"}
{"smiles": "CSc1nc2ccc(S(=O)(=O)N3CCc4ccccc43)cc2s1", "inhibition": "47.8%"}
{"smiles": "COc1ccc(-c2nnc(SCC(=O)c3ccco3)n2-c2ccccc2)cc1", "inhibition": "-13.8%"}
{"smiles": "CCOc1cc(-c2cc(-c3ccc(OC)cc3)nc(N)c2C#N)ccc1O", "inhibition": "19.9%"}
{"smiles": "COCCCNC(=O)CN1CCN(Cc2ccccc2Cl)C1=O", "inhibition": "-10.8%"}
{"smiles": "Cc1cc(=O)n2c3c(cccc13)CCC2", "inhibition": "18.8%"}
{"smiles": "CCCCNC(=O)c1ccccc1NC(=O)c1ccccc1N(C)S(C)(=O)=O", "inhibition": "14.4%"}
{"smiles": "Cn1c2ccccc2n2c(=O)c(=O)n(CC(=O)c3ccc(F)cc3)nc12", "inhibition": "-11.2%"}
{"smiles": "COc1ccc(CCNC(=O)C2CCCN(Cc3nc(-c4cccc(Cl)c4)oc3C)C2)cc1OC", "note": "(configuration not stated)", "inhibition": "87.1% (active)"}
{"smiles": "CN(C)CCNC(=O)C(C(=O)c1ccccc1)n1ccccc1=O", "note": "(configuration not stated)", "inhibition": "-10.3%"}
{"smiles": "CC(Oc1ccc(F)cc1F)C(=O)/C=C/N(C)C", "note": "(configuration not stated)", "inhibition": "-6.9%"}
{"smiles": "COc1cc(OC)nc(NC(=O)CCl)n1", "inhibition": "-19.8%"}
{"smiles": "COc1ccc(Nc2cc(=O)oc3ccccc23)cc1", "inhibition": "17.7%"}
{"smiles": "CC1CCCCC1NC(=O)C1CCCN1S(=O)(=O)c1cccc2nsnc12", "note": "(configuration not stated)", "inhibition": "69.3% (active)"}
{"smiles": "Cc1ccc(SC(=O)COc2ccc(C)c(C)c2)cc1", "inhibition": "1.6%"}
{"smiles": "CCCCCCCC(=O)NC(Nc1ccccc1OC)C(Cl)(Cl)Cl", "note": "(configuration not stated)", "inhibition": "3.6%"}
{"smiles": "CCOC(=O)C1CCN(Cc2coc3ccc(Cl)cc3c2=O)CC1", "inhibition": "6.5%"}
{"smiles": "COc1ccccc1Cc1nc(-c2ccc(C)cc2)no1", "inhibition": "35.6%"}
{"smiles": "Cc1cc(OCCOc2cccc3cccnc23)c(C)cc1Cl", "inhibition": "73.2% (active)"}
{"smiles": "Cc1nc2ccc(NC(=O)C(F)(F)F)cc2o1", "inhibition": "19.3%"}
{"smiles": "CC(=O)C1C(c2ccc(Cl)cc2)NC(=O)NC1(O)C(F)(F)F", "note": "(configuration not stated)", "inhibition": "39%"}
{"smiles": "CCc1ccc(-c2cc(C(=O)NCc3ccco3)c3ccccc3n2)s1", "inhibition": "11.6%"}
{"smiles": "O=C(Nc1ccc(Cl)cc1)c1cc2nc(C3CC3)cc(C(F)(F)F)n2n1", "inhibition": "-6.4%"}
{"smiles": "COc1ccc(NC(=O)NC2CC3CCCC(C2)N3Cc2ccccc2)cc1", "note": "(configuration not stated)", "inhibition": "0.4%"}
{"smiles": "COc1ccccc1-c1cc(C(=O)NCCCn2ccnc2)no1", "inhibition": "78.5% (active)"}
{"smiles": "CN1CCN(CCCNC(=O)c2cc3c(=O)oc4ccccc4c3s2)CC1", "inhibition": "-1.6%"}
{"smiles": "COc1ccccc1NC(=O)CSc1nnc(-c2ccoc2C)n1CCc1ccccc1", "inhibition": "59.8% (active)"}
{"smiles": "C/C(=N\\NC(=O)c1ccccc1C)c1ccc(N2CCOCC2)cc1", "inhibition": "3.2%"}
{"smiles": "CCOC(=O)CCC(=O)OCC(=O)NC(C)C1CC2CCC1C2", "note": "(configuration not stated)", "inhibition": "10.6%"}
{"smiles": "COC(=O)c1ccccc1NC(=O)Cn1nc(C(F)(F)F)c2c1CCC2", "inhibition": "36.4%"}
{"smiles": "COC(=O)C1=C(Nc2ccc(OC)cc2)C=C(C)C(C(=O)OC)C1c1ccc(C)cc1", "note": "(configuration not stated)", "inhibition": "33.3%"}
{"smiles": "O=[N+]([O-])c1cccc(-c2nnc3c4ccccc4c4ccccc4n23)c1", "inhibition": "5%"}
{"smiles": "O=S(=O)(c1cccc2nonc12)N1CCN(c2cccc(Cl)c2)CC1", "inhibition": "1.5%"}
{"smiles": "CC(=O)c1ccc(-n2nnnc2SCC(=O)N2CCN(C(=O)c3ccco3)CC2)cc1", "inhibition": "-3.8%"}
{"smiles": "Cc1cccc(NC(=O)CSc2nnc(CCCCCNC(=O)OC(C)(C)C)o2)c1C", "inhibition": "63.7% (active)"}
{"smiles": "O=C(O)[C@@H]1CCCN1c1ncnc2sc3c(c12)CCC3", "inhibition": "6.9%"}
{"smiles": "COc1ccc(C(=O)Nc2nc(-c3ccc(S(=O)(=O)N4CCOCC4)cc3)cs2)cc1", "inhibition": "14.6%"}
{"smiles": "CCCOC(=O)CC1C(=O)NCCN1Cc1ccc(F)cc1", "note": "(configuration not stated)", "inhibition": "19.1%"}
{"smiles": "Cc1ccc(F)cc1NC(=O)c1ccc2c(c1)OCO2", "inhibition": "33.3%"}
{"smiles": "COc1cccc(-n2c(Cc3cc(=O)[nH]c(=O)[nH]3)nnc2SCC(=O)Nc2ccccc2)c1", "inhibition": "-8.7%"}
{"smiles": "O=C(Nc1nnc(SCc2c(Cl)cccc2Cl)s1)C1CCCO1", "note": "(configuration not stated)", "inhibition": "9.6%"}
{"smiles": "COC(=O)C1=CN(C)C=C(C(=O)OC)C1c1ccc(Cl)cc1Cl", "inhibition": "74.5% (active)"}
{"smiles": "Cn1c(=O)[nH]c(=O)c2c1nc(N(CCO)Cc1ccccc1)n2Cc1ccccc1Cl", "inhibition": "9.3%"}
{"smiles": "COc1ccccc1C(=O)Nc1ccc(NC(=O)c2ccco2)c(C)c1", "inhibition": "45.5%"}
{"smiles": "COc1ccc(C(=O)NN(C)c2nc(-c3ccccc3)cc(C)c2S(C)(=O)=O)cc1", "inhibition": "10.6%"}
{"smiles": "Cc1ccc(-n2nc3cc(Cl)c(NC(=O)c4ccco4)cc3n2)cc1", "inhibition": "10.3%"}
{"smiles": "COc1ccc(N2CCN(C(=O)CNC(=O)c3ccc(C(C)(C)C)cc3)CC2)cc1", "inhibition": "3.3%"}
{"smiles": "COc1ccc(OC)c2c1sc(=NC(=O)CN1C(=O)CCC1=O)n2C", "inhibition": "11.6%"}
{"smiles": "O=C(CC1Nc2ccccc2NC1=O)Nc1ccccc1", "note": "(configuration not stated)", "inhibition": "2.9%"}
{"smiles": "CCCCC(=O)Nc1nc(C)c(-c2csc(Nc3ccc(Cl)cc3)n2)s1", "inhibition": "45.9%"}
{"smiles": "O=c1[nH]c(=O)n(Cc2ccco2)c2c1C(C(F)(F)F)(C(F)(F)F)N=C(c1ccco1)N2", "inhibition": "-12.6%"}
{"smiles": "Cc1cccc(NC(=O)N(Cc2cc3cc(C)cc(C)c3[nH]c2=O)CC2COCCO2)c1", "note": "(configuration not stated)", "inhibition": "76.8% (active)"}
{"smiles": "CCOC(=O)C1C(=O)NCC1c1ccccc1", "note": "(configuration not stated)", "inhibition": "-0.1%"}
{"smiles": "CCCOc1ccc(Cn2c(O)cc(=O)[nH]c2=O)cc1", "inhibition": "-7.8%"}
{"smiles": "CC1=NC2(CCCc3c2no[n+]3[O-])N(O)C1(C)C", "note": "(configuration not stated)", "inhibition": "-17.9%"}
{"smiles": "COC(=O)c1ccc(NC(=O)Nc2ccc(C)cc2)cc1", "inhibition": "2.9%"}
{"smiles": "COc1ccccc1OCc1nc2ccccc2s1", "inhibition": "97.6% (active)"}
{"smiles": "O=C(CSc1nnc(-c2cccnc2)n1Cc1ccco1)c1ccc(Cl)cc1", "inhibition": "27.8%"}
{"smiles": "O=C(COc1ccccc1)NCCc1nc2ccccc2[nH]1", "inhibition": "65.9% (active)"}
{"smiles": "C=CCNc1nnc(SCC(=O)N2CCCCC2)c2ccccc12", "inhibition": "50.6% (active)"}
{"smiles": "N#CC(C(N)=O)=C1CCC2(CC1)OCCCCO2", "inhibition": "24.1%"}
{"smiles": "O=C(COC(=O)C12CC3CC(CC(C3)C1)C2)NCc1ccco1", "inhibition": "35.7%"}
{"smiles": "CSc1ccc(CCNC(=O)C2CCN(c3nnc(-n4cccc4)s3)CC2)cc1", "inhibition": "28.8%"}
{"smiles": "O=C(C1CC1)N1CCN=C1SCc1ccc(Cl)cc1", "inhibition": "98.5% (active)"}
{"smiles": "CCCC(C)C(=O)Nc1ccc(NC(C)=O)cc1", "note": "(configuration not stated)", "inhibition": "-6.8%"}
{"smiles": "CCOC(=O)c1nc(N)sc1C(=O)OCC", "inhibition": "-0.6%"}
{"smiles": "Cc1ccc2c(c1)N(CC(=O)N1CCCc3ccccc31)C(=O)C(C)O2", "note": "(configuration not stated)", "inhibition": "34.4%"}
{"smiles": "CN(C)c1ccnc(Oc2ccc(F)cc2)c1C#N", "inhibition": "32.1%"}
{"smiles": "CCOc1ccccc1Nc1nnc(SCC(=O)Nc2cc(C)on2)s1", "inhibition": "9.6%"}
{"smiles": "CSc1nc(C)cc(SC(C(C)=O)C(=O)Nc2ccccc2)n1", "note": "(configuration not stated)", "inhibition": "11.6%"}
{"smiles": "Cc1cc(C)nc(NC2=NCC(=O)N2c2ccc(Cl)cc2)n1", "inhibition": "4.3%"}
